Rows were chosen to be rich in hits. Some 3.2% of all compounds tested hit in one or more screens of this group.
Mcl1 Noxa PPI: Mcl-1/Noxa interaction inhibition. TR-FRET Mcl-1/Noxa peptide binding, 2 h. inhibition, % at 21.7 µM. hit rate 1.5% among 220,000;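 active means compounds that cut the protein-peptide binding signal by more than 50% relative to plate controls in a single-dose test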;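 further: His-tagged Mcl-1 with rhodamine Noxa BH3 peptide and terbium anti-His antibody; 0% = Mcl-1 plus Noxa peptide wells and 100% = peptide-only wells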
Target sequence (Q07820 whole entry, looked up): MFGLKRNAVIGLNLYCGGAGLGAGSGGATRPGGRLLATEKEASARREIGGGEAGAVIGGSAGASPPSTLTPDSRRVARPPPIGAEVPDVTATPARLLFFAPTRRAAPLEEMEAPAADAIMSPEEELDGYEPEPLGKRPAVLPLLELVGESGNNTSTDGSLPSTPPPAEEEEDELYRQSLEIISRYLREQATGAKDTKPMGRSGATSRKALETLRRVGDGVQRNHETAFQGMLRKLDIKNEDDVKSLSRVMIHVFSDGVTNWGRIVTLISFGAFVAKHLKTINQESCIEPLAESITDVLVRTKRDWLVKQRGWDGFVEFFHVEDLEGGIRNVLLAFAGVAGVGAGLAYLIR
Mcl-1 Bim block: human Bim-Mcl-1 interaction inhibition. Q07820. Bead-based flow cytometry, Bim peptide-Mcl-1 binding. inhibition, % at 10 µM. hit rate 0.1% among 190,000; in the data active means inhibition above about 40%;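 further: 0% = no compound tracer wells and 100% = peptide blocker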
14-3-3 Bad PPI: disrupts binding of bovine 14-3-3 zeta to phospho-Bad peptide. TR-FRET 14-3-3zeta/Dy647-pBad peptide displacement, 1 h. hit rate 0.71% among 220,000. P63103. inhibition, % at 21.7 µM;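 active means inhibition above about 70%, limit read from the data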;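 further: 0% = full 14-3-3 plus peptide FRET controls and 100% = background without 14-3-3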
p47phox inh: p47phox (human) inhibition; hit rate 0.53% among 220,000; p47phox/p22phox peptide binding, fluorescence polarization, 2 h; inhibition, % at 24.7 µM; P14598;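 active means inhibition above about 30%, limit read from the data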;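 further: 0% = p47phox with labelled peptide and 100% = labelled peptide alone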
Mcl1-Bid inh: Mcl-1/Bid interaction inhibition | Q07820 | TR-FRET Mcl-1/Bid-Dy647 peptide binding, 1536-well | inhibition, % at 21.7 µM | hit rate 0.97% among 220,000 | AID 1021;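 active means compounds that cut the binding signal by more than half at the single screening dose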;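 further: His-tagged Mcl-1 with europium anti-His antibody binding Bid BH3 peptide; 0% = Mcl-1 plus peptide wells and 100% = peptide-only wells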
Numbers without * were called inactive; / = no result shown; [ ] = dose if it differs, or a comment.

SMILES	Mcl1 Noxa PPI	Mcl-1 Bim block	14-3-3 Bad PPI	p47phox inh	Mcl1-Bid inh
C=CCNCc1cccn1-c1sc2c(c1C#N)CCCC2	34	5	71*	-19	34
CCCCOc1ccc(-c2nc(-c3cccnc3)no2)cc1	-2	0	160*[fluorescence artefact?]	-3	8
O=C1CCCC2=C1C(c1ccc(Br)cc1)c1c([nH]c(=S)[nH]c1=O)N2 (centres undefined)	53*	-4	38	10	-7
Cn1cc(S(=O)(=O)Nc2ccc3c(c2)OCCO3)cn1	-2	-2	89*	-9	-21
O=c1/c(=C\c2cccnc2)sc2nc3ccccc3n12	7	-4	1	-28	14
O=C(Cn1cc([N+](=O)[O-])cn1)NCc1cc2ccccc2[nH]1	12	-5	-5	0	-40
Cc1ccc(NC(=O)C(C)N2CCCC2)cc1Cl (centres undefined)	11	0	-12	-15	-22
Cc1ccc(/C=C/C(=O)Nc2cccc(S(=O)(=O)N3CCOCC3)c2)o1	53*	-5	-7	-12	-1
O=C(Cn1sc2ccccc2c1=O)NC12CC3CC(CC(C3)C1)C2	53*	-15	44	-4	32
COc1ccc(NC(=O)c2sc3nc(-c4cccnc4)ccc3c2N)cc1OC	14	/	-1	-27	-8
O=C(NN1CCOCC1)c1cc(-c2ccc(Br)s2)nc2ccccc12	6	-3	-1	-4	4
CC(C)C(=O)NC(c1cccs1)c1cc([N+](=O)[O-])c2cccnc2c1O (centres undefined)	63*	-7	17	-9	55*
NC(=O)c1cc(N2C(=O)C=CC2=O)ccc1Cl	68*	0	8	16	-54
CCOC(=O)c1c(NC(=O)CCC(=O)O)sc2c1CC(C)(C)OC2	8	4	-6	-5	-26
Cc1cnc(NC(=O)/C=C/c2ccc(Br)o2)s1	28	/	13	-10	6
Cc1cc(C)c2c(N)c(C(=O)c3ccc(Cl)c(Cl)c3)sc2n1	43	-1	82*	14	38
COc1ccc(-n2c(SC)nc(O)c(Cc3ccccc3)c2=O)cc1	16	-1	39	-5	-51
COCCNC(=O)c1noc2c1CCc1cc(OC)ccc1-2	65*	-4	1	-6	1
O=C(Nc1nc(-c2cc3ccccc3oc2=O)cs1)c1ccc(Br)o1	2	-3	79*[fluorescence artefact?]	-13	-25
COC(=O)c1cc2sc(Cl)cc2n1CC(=O)Nc1ccc(OC)c(OC)c1OC	5	2	19	0	1
CNc1ccc(Br)cc(C(=O)/C=C/c2cccc(Cl)c2Cl)c1=O	106*	0	54	14	92*
COc1cc(/C=C2/SC(=O)N(Cc3ccccc3Cl)C2=O)ccc1OCc1ccncc1	4	-5	3	31*	5
Oc1c(Br)cc(Br)cc1C=NCc1ccccc1	14	-5	33	26	-20
CCOC(=O)c1c(-c2ccccc2)csc1NC(=S)NC	55*	-11	-20	-10	-58
COc1cc(/C=N/Nc2ccc(F)cc2F)cc(OC)c1O	62*	9	-22	3	-76
SMILES	Mcl1 Noxa PPI	Mcl-1 Bim block	14-3-3 Bad PPI	p47phox inh	Mcl1-Bid inh
Cc1ccc(S(=O)(=O)NN2C(=O)/C(=C/c3ccccn3)SC2=S)cc1	5	0	12	-5	-48
CC1(C)CC(NCc2ccccc2)CCO1 (centres undefined)	6	2	-5	3	-7
Cc1sc(-n2c(C)cc(/C=C3\SC(=S)NC3=O)c2C)c(C#N)c1C	75*	0	2	-131	-56
Cc1ccc(O)c(-c2cc(C(=O)NCc3ccc4c(c3)OCO4)[nH]n2)c1	21	-1	-4	11	-5
CNc1ccccc(C(=O)/C=C/c2ccccc2OC)c1=O	63*	3	4	-5	-99
Cc1cc(C)cc(OCC(=O)Nc2ccc(N3CCCC3)cc2)c1	67*	9	100*[fluorescence artefact?]	29	5
O=c1cc(-c2ccccc2Cl)oc2c(NS(=O)(=O)c3cc(Cl)cc(Cl)c3O)ccc(O)c12	110*	0	10	-50	70*
CCOc1cc(CN2CCN(C(=O)c3ccco3)CC2)ccc1OC	27	1	61	-8	-3
Cc1c(NC(=O)C(=O)/C=C(\O)c2ccc(Br)cc2)c(=O)n(-c2ccccc2)n1C	-36	-2	10	-10	-25
COc1ccc(-c2nn(-c3ccccc3)cc2/C=C/C(=O)N2CCOCC2)cc1OC	10	-1	-4	-14	-13
CCOC(=O)C1=C(C)N(C)C(=O)NC1c1c(C)nn(-c2ccc(C)cc2)c1Cl (centres undefined)	-12	0	28	2	-5
